{
  "source": "PubChem BioAssay (EPA / NIEHS)",
  "note": "Values joined by “and” are separate entries in the source; they are usually repeats but may differ in a detail not shown here. Equal values may be shown once. Where a structure was tested more than once in an assay, its records may differ in their call. Active and inactive are the calls of the source. Rule for the calls: active = hit-call score of the fitted dose curve at least 0.9, where 1 is the maximum; inactive = score below 0.9.",
  "data": [
    {"read-out": "Plasminogen activator inhibitor-1 (PAI1), SERPINE1 (gene 5054)", "assay": "BSK_MyoF_PAI1: BioMAP Diversity Plus: MyoF Assay for Plasminogen activator inhibitor-1 (PAI1) Biomarker Activity (AID 2284256)", "conditions": "primary human lung fibroblasts", "procedure": "BSK_MyoF is a cell-based, multiplexed-readout assay that uses lung fibroblasts, […], with measurements taken at 24 hours after chemical dosing in a microplate: 96-well plate.BSK_MyoF_PAI1 is an assay component measured in the BSK_MyoF assay. It measures PAI-1 antibody related to regulation of gene expression using ELISA technology.Data from the assay component BSK_MyoF_PAI1 was analyzed at the endpoint, BSK_MyoF_PAI1, in the positive analysis fitting direction relative to DMSO as the negative control and baseline of activity. Using a type of binding reporter, gain or loss-of-signal activity can be used to understand protein changes. To generalize the intended target to other relatable targets, this assay endpoint is annotated to the 'cytokine' intended target family, where the subfamily is 'plasmogen activator inhibitor'.\nThe levels of cell surface (or secreted, indicated by the prefix \"s\") biomarker endpoints were measured by ELISA. Overt cytotoxicity to cells in confluent adherent cultures (all systems other than the BT system) was assessed by measuring total protein levels using sulforhodamine B (SRB) staining in parallel cultures at the time of biomarker measurements, indicated as SRB endpoints. For proliferation assays for adherent cell types, individual cell types are cultured at sub-confluence and relative cell numbers quantified by SRB staining at time points optimized for each system (48 h: 3C and CASM3C systems; 72 h: BT and HDF3CGF systems; 96 h: SAg system). SRB was performed by staining cells with 0.1% SRB after fixation with 10% TCA and reading wells at 560 nm.Viability and proliferation of PBMC (T cells) was quantified by Alamar Blue reduction for the SAg and BT systems. For PBMC viability (referred to as PBMC Cytotoxicity within the assay endpoint names), cells were plated (75,000/well in a 96-well plate) and then chemical samples added for 1 h before addition of activators, SEB and TSST-1 (20 ng/mL final concentration each). Cells were incubated for 90 h. Then, Alamar Blue (20 uL/well) (Invitrogen, Cat DAL1100) was added for 6 h, and the plates were read with a fluorescence microplate reader at 546/580 nm (excitation/emission). For PBMC proliferation, cells were plated and activated as above but incubated for only 16 h prior to addition of Alamar Blue. Plates were read after 6 h.", "values": [
      {"smiles": "O=C(O)C(F)(F)C(F)(F)C(F)(F)OC(F)(F)F", "outcome": "inactive"},
      {"smiles": "Cc1cnccn1", "outcome": "inactive"},
      {"smiles": "O=C(O)CCC(F)(F)C(F)(F)C(F)(F)F", "outcome": "inactive"},
      {"smiles": "NS(=O)(=O)C(F)(F)C(F)(F)C(F)(F)C(F)(F)C(F)(F)C(F)(F)F", "outcome": "inactive"},
      {"smiles": "Nc1cc([N+](=O)[O-])cc(Cl)c1O", "outcome": "inactive"},
      {"smiles": "Cc1cc(O)c(C(C)(C)C)cc1C(C)(C)C", "AC50": "7.48 µM (active)"},
      {"smiles": "O=C(O)C(F)(F)C(F)(F)C(F)(F)C(=O)O", "outcome": "inactive"},
      {"smiles": "Cc1ccc(O)c(-n2nc3ccccc3n2)c1", "outcome": "inactive"},
      {"smiles": "O=C(F)C1(F)C(F)(F)C(F)(F)C(F)(F)C(F)(F)C1(F)F", "outcome": "inactive"},
      {"smiles": "C=CC(=O)OCCC(F)(F)C(F)(F)C(F)(F)C(F)(F)F", "outcome": "inactive"},
      {"smiles": "O=C(O)C(F)(F)C(F)(F)C(F)(F)OC(F)(C(F)(F)F)C(F)(F)F", "outcome": "inactive"},
      {"smiles": "O=C=NCc1cccc(CN=C=O)c1", "outcome": "inactive"},
      {"smiles": "CN(C(=O)C(F)(F)C(F)(F)C(F)(F)F)[Si](C)(C)C", "outcome": "inactive"},
      {"smiles": "FC(F)(F)C(F)(F)C(F)(F)C(F)(F)C(F)(F)C(F)(F)C(F)(F)CCI", "outcome": "inactive"},
      {"smiles": "NC(=O)C(F)(F)C(F)(F)C(F)(F)C(F)(F)C(N)=O", "outcome": "inactive"},
      {"smiles": "CCN(CC)c1ccc2c(c1)Oc1cc(N(CC)CC)ccc1C21OC(=O)c2ccccc21", "outcome": "inactive"},
      {"smiles": "NC(=O)C(F)(F)C(F)(F)C(F)(F)F", "outcome": "inactive"},
      {"smiles": "NC(=O)C(F)(F)C(F)(F)C(F)(F)C(F)F", "outcome": "inactive"},
      {"smiles": "OCCCCC(F)(F)C(F)(F)C(F)(F)C(F)(F)F", "outcome": "inactive"},
      {"smiles": "OCC(O)CC(F)(F)C(F)(F)C(F)(F)C(F)(F)F", "note": "(stereo not given)", "outcome": "inactive"},
      {"smiles": "FC(F)(F)C(F)(F)C(F)(F)C(F)(F)C(F)(F)C(F)(F)CC[Si](Cl)(Cl)Cl", "outcome": "inactive"},
      {"smiles": "OC(O)C(F)(F)C(F)(F)F", "outcome": "inactive"},
      {"smiles": "C=C(C)C(=O)OCC(F)(F)C(F)(F)C(F)(F)C(F)F", "outcome": "inactive", "AC50": "0.222 µM (active)"},
      {"smiles": "CCOC(C=C(C)CCC=C(C)C)OCC", "AC50": "20 µM (active)"},
      {"smiles": "OCC(F)(F)C(F)(F)C(F)(F)CO", "outcome": "inactive"},
      {"smiles": "O=C(c1ccccc1)c1ccc(O)cc1O", "outcome": "inactive"},
      {"smiles": "NC(=O)C(F)(F)C(F)(F)C(F)(F)C(F)(F)C(F)(F)C(F)(F)C(F)(F)F", "outcome": "inactive"},
      {"smiles": "OCCCC(F)(F)C(F)(F)C(F)(F)C(F)(F)C(F)(F)C(F)(F)C(F)(F)C(F)(F)F", "AC50": "16.5 µM (active) and 11.1 µM (active)"},
      {"smiles": "O=C1C=CC(=O)N1c1ccc(Cc2ccc(N3C(=O)C=CC3=O)cc2)cc1", "AC50": "5.09 µM (active)"},
      {"smiles": "O=C1c2c(O)ccc(Nc3ccc(CCO)cc3)c2C(=O)c2c([N+](=O)[O-])ccc(O)c21", "AC50": "32.3 µM (active)"},
      {"smiles": "NC(O)(C(F)(F)F)C(F)(F)F", "outcome": "inactive"},
      {"smiles": "FC(F)(F)C(F)(F)C(F)(F)CC1CO1", "note": "(stereo not given)", "outcome": "inactive"},
      {"smiles": "O=S(=O)(OCC(F)(F)F)C(F)(F)C(F)(F)C(F)(F)C(F)(F)F", "outcome": "inactive"},
      {"smiles": "OCC(F)(F)C(F)(F)C(F)(F)C(F)(F)C(F)(F)C(F)(F)C(F)(F)C(F)(F)CO", "outcome": "inactive"},
      {"smiles": "C=CC(=O)OCC(F)(F)C(F)(F)C(F)(F)COC(=O)C=C", "AC50": "14.2 µM (active) and 14.7 µM (active)"},
      {"smiles": "CCN(CCO)S(=O)(=O)C(F)(F)C(F)(F)C(F)(F)C(F)(F)C(F)(F)C(F)(F)C(F)(F)C(F)(F)F", "outcome": "inactive", "AC50": "55.1 µM (active)"},
      {"smiles": "CCOC(=O)CC(=O)C(F)(F)C(F)(F)F", "outcome": "inactive"},
      {"smiles": "NCC(F)(F)C(F)(F)C(F)(F)C(F)(F)C(F)(F)C(F)(F)F", "outcome": "inactive"}
    ]}
  ]
}
